aSyn UTR act – Activators via SNCA 5'UTR binding, MLPCN. hit rate 7.1% among 300,000. activity score, % (tested at 7.5 µM), hits read low. alpha-synuclein 5'UTR reporter, activators screen; in the data active means activity score below about -60%
Each line names hits and unclear results; the compound was inactive in the other large screens. The list is a sample of the results.

O=C(COc1ccc(F)cc1)Nc1nccs1	aSyn UTR act -91
CC(C)CN1C(=O)c2ccc(NC(=O)c3ccco3)cc2C1=O	aSyn UTR act -84
Cc1nccc(-c2ccc(-n3cnc4ccccc43)cc2)n1	aSyn UTR act -96
CCc1ccc2nc(NC(=O)CCCc3cccs3)sc2c1	aSyn UTR act -81
CCS(=O)(=O)c1ccc2oc(Nc3ccc(C(C)C)cc3)nc2c1	aSyn UTR act -95
O=C(c1nn2c(C(F)(F)F)cc(-c3cccs3)nc2c1Br)N1CCCc2ccccc21	none
Cc1ccc(OCc2cn3cccnc3n2)cc1	aSyn UTR act -62
Clc1cc2nc(-c3cccnc3Cl)[nH]c2cc1Cl	aSyn UTR act -229
Cc1cccc(-c2nc(N)nc(N)n2)c1	aSyn UTR act -74
CC(=O)CSc1ncnc2c1cnn2-c1ccccc1	aSyn UTR act -157
COc1ccc(-n2ncc3c(Nc4cccc(C)c4)ncnc32)cc1	aSyn UTR act -202
Cc1ccc(C(=O)Nc2nc(=O)n(C(=O)c3ccccc3Cl)s2)cc1	aSyn UTR act -104.2
COc1ccc(C(=O)NCC(=O)N/N=C/C(C)=C/c2ccco2)cc1OC	aSyn UTR act -62
CC(=O)Nc1cccc(NC(=O)c2cc3ccccc3o2)c1	aSyn UTR act -92.2
COc1ccc(/C(C)=N/Nc2ccccc2Cl)c(O)c1	aSyn UTR act -102
Cc1ccnc(NS(=O)(=O)c2ccc(NC(=O)COc3ccccc3)cc2)n1	none
Cc1oc(-c2ccccc2)nc1C(=O)Nc1nccs1	aSyn UTR act -116.8
Cc1cc(NC(=O)c2ccc(NC(=O)C3CCCO3)cc2)ccc1Br (stereo not drawn)	aSyn UTR act -121
O=C(OCC(=O)N1CCCC1=O)c1nc(Cl)c(Cl)c(Cl)c1Cl	aSyn UTR act -131.2
COc1ccc(OCCC(=O)N2CCCCC2)cc1	aSyn UTR act -63
Nc1ccc(C(=O)N/N=C/c2cn(Cc3cccc(F)c3)c3ccccc23)cc1	none
Cc1csc(N/N=C/c2c(F)cccc2Cl)n1	aSyn UTR act -74
CCOC(=O)c1c(C)[nH]c2c1cc(O)c1ccccc12	aSyn UTR act -188.9
O=C(N/N=C/c1c(O)ccc2ccccc12)c1ccc(Br)o1	none
CC(=O)Nc1ccc(-c2csc(NC(=O)C3=COCCO3)n2)cc1	aSyn UTR act -115
COc1ccc(Oc2c(C)oc3cc(OC(=O)N4CCOCC4)ccc3c2=O)cc1	none
COc1ccc(N=CC2=C(O)c3ccccc3C2=O)cc1	aSyn UTR act -80
CCc1cc(C(=O)Nc2ccc(C)cc2Br)cs1	aSyn UTR act -255.2
C(=C/c1nccc2c1[nH]c1ccccc12)/c1ccc2c(c1)OCO2	aSyn UTR act -132
CCc1ccc(-c2cc(-c3n[nH]c(=S)n3CC)c3ccccc3n2)cc1	aSyn UTR act -68.5
CCn1c(=O)oc2cc(NC(=O)CCl)ccc21	aSyn UTR act -104
COC(=O)c1sccc1NC(=O)COc1ccccc1Cl	aSyn UTR act -132.0
Fc1cccc2sc(N3CCCCC3)nc12	aSyn UTR act -116
C/C(=N\NC(=O)c1ccco1)c1cc2ccccc2o1	aSyn UTR act -94
CC(C)c1cc(C(C)C)c(S(=O)(=O)N2c3ccccc3[C@]3(Br)C[C@H]4C(=O)N[C@@H](Cc5ccccc5)C(=O)N4[C@H]23)c(C(C)C)c1	none
COc1ccc(Nc2nc(C)c3ccccc3n2)cc1	aSyn UTR act -110.7
O=C(/C=C\c1ccccc1OC(=O)c1ccccc1F)c1cc2ccccc2o1	aSyn UTR act -132
COC(=O)c1ccc2nc(NC(=O)C(C)C)sc2c1	aSyn UTR act -74
C/C(=N\NC(=O)c1cc(-c2cccnc2)nc2ccccc12)c1ccccc1O	none
c1ccc(OCCOc2ncnc3ccccc23)cc1	aSyn UTR act -184
COc1cccc(OCc2cc(C(=O)NC(C)c3cnn(C)c3C)no2)c1 (stereo not drawn)	aSyn UTR act -77
Oc1c(Br)cc(C=Nc2ccc3nc(-c4ccccc4)[nH]c3c2)c(O)c1Br	aSyn UTR act -124
N#C/C(=C\C=C\c1ccccc1[N+](=O)[O-])C(=O)NCc1ccccc1	aSyn UTR act -291
Cc1cccc(-n2c(N)c(C(=O)NCCN3CCOCC3)c3nc4ccccc4nc32)c1	aSyn UTR act -83
CCCCSc1ccc2nc(-c3ccc(C#N)cc3)cn2c1	aSyn UTR act -128
CCNC(=S)N/N=C(\C)c1cccc([N+](=O)[O-])c1	aSyn UTR act -62
COc1cccc(/C=C/c2ccc3cccc(O)c3n2)c1OC	aSyn UTR act -74
CC(=O)Nc1cccc(/C(C)=N/Nc2nc3ccccc3s2)c1	aSyn UTR act -224
COc1cccc(NCc2cc(=O)oc3cc(-c4ccccc4)c(O)cc23)c1	aSyn UTR act -128.3
Cc1cccc(Nc2cc(C)c3c(O)cccc3n2)c1C	aSyn UTR act -101
O=C(COc1ccccc1)Nc1ccccc1N1CCN(c2ccccc2)CC1	none
N#C/C(=N\Nc1ccc([N+](=O)[O-])cc1)C(=N)N1CCOCC1	aSyn UTR act -109
Cc1cccc(OCCn2nnc3ccccc32)c1C	aSyn UTR act -180
CN(C)/N=C/c1ccc(OS(=O)(=O)c2ccccc2)cc1	aSyn UTR act -157
Cc1cccc(N(O)C(=O)Nc2cccc(Cl)c2)c1	aSyn UTR act -109.4
COc1ccc(/C(N)=N/OC(=O)c2ccco2)cc1OC	aSyn UTR act -142
C/C(=N/Nc1ccccc1[N+](=O)[O-])c1ccc(C)c([N+](=O)[O-])c1	aSyn UTR act -166
Cc1ccc(CNc2ccc(N3CCOCC3)cc2)s1	aSyn UTR act -86.2
COc1cccc(OCc2nc3ncc(Br)cc3[nH]2)c1	aSyn UTR act -77
O=C(N/N=C(\c1ccccc1)c1ccccn1)c1cccc([N+](=O)[O-])c1	none
NNC(=O)c1cc2sccc2s1	aSyn UTR act -80
Cc1ccc(OCC(=O)O/N=C(\N)c2ccncc2)cc1C	aSyn UTR act -129.2
Cc1nc2ccc(C(=O)c3ccccc3)cc2[nH]1	aSyn UTR act -95
O=c1c2ccccc2c(C=Nc2cccc(O)c2)c(O)n1-c1ccc2c(c1)OCO2	aSyn UTR act -151
O=C(N/N=C/C1CCCCC1)c1ccccn1	aSyn UTR act -116
COc1cccc(Nc2ccc(C(=O)O)cc2N)c1	aSyn UTR act -118.0
CCOC(=O)c1c(C)[nH]c(C2=NNC(=Nc3cccc(Cl)c3)SC2)c1C	aSyn UTR act -74
CC(=O)c1ccc(Oc2ncnc3sccc23)cc1	aSyn UTR act -148
Cc1cc(Cl)ccc1OCC(=O)N1CCCCC1	aSyn UTR act -108
COC(=O)c1ccc2nc(NC(=O)C3CC3)sc2c1	aSyn UTR act -146
COc1ccc(OS(=O)(=O)Cc2ccccc2)cc1	aSyn UTR act -103
CCCc1nc2oc3ccccc3c(=O)c2c(=O)n1-c1ccccc1	aSyn UTR act -153
C/C(N)=C(/C#N)C(=O)CSc1nnc(Nc2ccccc2C)s1	aSyn UTR act -77
O=C(Nc1cccc2ccccc12)N1N=CCC1c1ccccc1 (stereo not drawn)	aSyn UTR act -89
O=C1Nc2ccccc2S/C1=C/c1cccs1	aSyn UTR act -68
O=c1oc2ccccc2n1CCCOc1ccccc1	aSyn UTR act -73
O=C(NNC(=O)C1CC2CCC1C2)c1sc2ccccc2c1Cl (stereo not drawn)	aSyn UTR act -112.5
O=C(CCC1CCCC1)Nc1ccc(C(=O)NCc2cccnc2)cc1	none
CN(C)CCSc1nnc(-c2ccccc2)o1	aSyn UTR act -71
O=C(/C(C=Nc1ccc(Br)cc1)=C(/O)c1ccco1)C(F)(F)F	aSyn UTR act -175
Cc1nc2oc3ccc(F)cc3c(=O)c2cc1C(=O)NC(C)(C)C	aSyn UTR act -76
Cc1cccc(Nc2ncc3c(n2)CC(C)CC3=O)c1 (stereo not drawn)	aSyn UTR act -127
Cc1ccnc(NC(=O)c2sc3ccccc3c2Cl)c1	none
O=C(c1ccc2ccccc2c1)N1CCc2ccccc21	aSyn UTR act -100
Cc1cc(C)c(C)c(OCC(=O)O/N=C(\N)c2ccccn2)c1	aSyn UTR act -109.8
COc1ccc2cc(C(N)=O)c(=Nc3ccc(C)cc3)oc2c1	aSyn UTR act -62
CNc1oc(-c2ccc(OCc3ccccc3)cc2)nc1C#N	aSyn UTR act -96.1

Screens: PubChem, Broad Institute
